Common to all, as to assay type: functional
In test [1] the test system is Plasmodium falciparum. In words: GSK_TCMDC: Inhibition of Plasmodium falciparum 3D7 in whole red blood cells, using parasite LDH activity as an index of growth. Test compounds present at 2uM.
For test [2], the system named is Plasmodium falciparum. The test can be described thus: GSK_TCMDC: Inhibition of Plasmodium falciparum Dd2 in whole red blood cells, using parasite LDH activity as an index of growth. Test compounds present at 2uM.
Test [3] relates to HepG2. In words: GSK_TCMDC: Percent inhibition of human HepG2 cell line. Test compounds present at 10uM.

With `CCCc1cc(OC)c(C[C@@H]2c3cc(O)c(Cl)cc3CCN2C)cc1OC.Cl`, the Inhibition in test [1] was 98%; in test [2], 98%; in test [3] it was 3%.
Consider `COc1cc(Cc2cnc(N)nc2N)ccc1OCc1ccc(F)c(F)c1`, for which the Inhibition in test [1] worked out at 90%; in test [2] it was 31%; in test [3], 10%.
With `N#Cc1cccc(C(=O)Nc2ccc(-c3ccc(CN4CCCC4)cc3)cc2)c1.O=C(O)C(F)(F)F`, the Inhibition in test [1] was determined as 92%; in test [2], 32%; in test [3], 38%.
Regarding `c1cncc(NCc2ccc(-c3cc4ccncc4cc3OC3CCNCC3)s2)c1`, the Inhibition in test [1] worked out at 100%; in test [2], 19%; in test [3] it was 4%.
Taken in the same sequence, the figures for `O=C(O)C1CC(=O)N(c2ccc(Cl)cc2)C1` (configuration not stated) were 97%, 33% and 51%.
As to `O=C(Nc1ccc2oc(-c3ccc(Cl)cc3Cl)nc2c1)c1ccc([N+](=O)[O-])o1`, the Inhibition in test [1] came out at 95%; in test [2] it was 78%; in test [3], 39%.
Turning to `COc1ccccc1/C=C/C(=O)NC1CCC(CCN2CCc3ccc(-c4cc(C)no4)cc3CC2)CC1.Cl` (configuration not stated), the Inhibition in test [1] stood at 95%; in test [2] it was 11%; in test [3] it was 47%.
As to `CN1CCCC(CN2CCN(Cc3cccc(-c4ccc(-c5nc6cc(F)ccc6[nH]5)cc4)c3)CC2)C1.O=C(O)C(F)(F)F` (configuration not stated), the figures for the Inhibition in test [1], in test [2] and in test [3] were 100%, 100% and 78%, respectively.
`O=C(/C=C/c1ccc(Cl)c(Cl)c1)NCCCCCCN1CCCN(C(=O)Nc2cc(Cl)cc(Cl)c2)CC1`: the Inhibition was found to be 98% in test [1], 2% in test [2] and 26% in test [3].
Turning to `Cc1ccc(/C=C/C(=O)NCCCCCN2CCCN(C(=O)Nc3ccc(Cl)c(Cl)c3)CC2)cc1`, the Inhibition in test [1] is given as 95%; in test [2], 1%; in test [3], 24%.
The corresponding values for `Cl.NC[C@H](CC1CCCCC1)NC(=O)c1ccc(-c2ccnc3[nH]ccc23)s1` are 98%, 4% and 39%.
For the compound `COc1ccc(-c2nonc2NC(=O)c2ccc(C(C)(C)C)cc2)cc1OC`, the Inhibition in test [1] came out at 99%; in test [2], 73%; in test [3], 0%.
As for `COc1ccc2ncc(F)c(CCN3CCC(NCc4cnc5c(c4)NC(=O)CS5)CC3)c2c1.Cl`, the results for the Inhibition in test [1], in test [2] and in test [3] were 99%, 16% and 16%, respectively.
On to `Nc1ccc2[nH]cc(C3CCN(CC4CCN(C(=O)/C=C/c5ccc(Cl)c(Cl)c5)CC4)CC3)c2n1`, for which the Inhibition came out at 99% in test [1], 97% in test [2] and 53% in test [3].
`c1ccc(COc2ccccc2COc2ccccc2-c2ccc3cccnc3n2)cc1`: the Inhibition in test [1] turned out to be 87%; in test [2], 95%; in test [3], 0%.
As to `CCSc1ccccc1COc1c(C)nc(N)nc1N.Cl`, the figures for the Inhibition in test [1], in test [2] and in test [3] were 93%, 4% and 54%, respectively.
As for `O=C(Nc1cccc(-c2ccc(-c3nc4ccccc4[nH]3)cc2)c1)c1cnn2cccnc12`, the Inhibition is 87% in test [1], 1% in test [2] and 9% in test [3].
For `O=[N+]([O-])c1ccccc1C=NN=c1cc[nH]c2ccccc12`, the values for the Inhibition in test [1], in test [2] and in test [3] were 100%, 98% and 3%, respectively.
In the case of `CC(C)CCNCc1c(O)ccc2ccccc12`, the Inhibition was 95% in test [1], 51% in test [2] and 9% in test [3].
On to `CCCc1c(Cl)cc(CNCCCNc2nc3ccncc3[nH]2)cc1Cl`, for which the values for the Inhibition in test [1], in test [2] and in test [3] were 98%, 0% and 23%, respectively.
As to `Cc1cnc(N)c(/C=C/c2cncc(C(=O)NCCc3ccc(Cl)cc3Cl)c2)c1.Cl`, the Inhibition in test [2] was determined as 100%; in test [3], 2%.
Turning to `Br.CC1(C)NC(N)=NC(=N)N1OCCCOc1cc(Cl)cc(Cl)c1`, the figures for the Inhibition in test [1], in test [2] and in test [3] were 95%, 97% and 62%, respectively.
Taken in the same sequence, the figures for `CCOc1ccc2c(=NN=Cc3c4ccccc4cc4ccccc34)cc(C)[nH]c2c1` were 90%, 94% and 0%.
The corresponding values for `Cc1cc(NCCc2cccc(F)c2)nc(NC(=N)Nc2cccc(C(F)(F)F)c2)n1` are 100%, 99% and 42%.
As for `CC(C)(C)c1ccc(N2C(N)=NC(N)=NC2(C)C)cc1Cl.Cl`, the Inhibition in test [1] amounted to 94%; in test [2], 3%; in test [3], 51%.
For the compound `Cc1cc(N[C@@H](Cc2ccccc2)C(=O)NCc2cccc(F)c2)nc(NCCc2cccs2)n1.O=C(O)C(F)(F)F`, the Inhibition came to 99% in test [1], 22% in test [2] and 9% in test [3].
The corresponding values for `O=C(Nc1ccc(Cl)cc1)c1cc(Cl)ccc1NC(=O)C1CCc2ccccc2O1` (configuration not stated) are 98%, 63% and 1%.
As to `Cc1c(F)cc(C(=O)NC2CC2)cc1-c1ccc2c(cnn2S(=O)(=O)c2ccc(C#N)cc2)c1`, the Inhibition in test [1] was determined as 97%; in test [2] it was 92%; in test [3], 17%.
As to `Cc1cc(N2CCN(C(=O)OC(C)(C)C)CC2)ccc1N`, the figures for the Inhibition in test [1], in test [2] and in test [3] were 92%, 38% and 11%, respectively.
The corresponding values for `Cc1[nH]c(C)c(C(F)(F)F)c(=O)c1-c1ccc(Oc2ccc(OC(F)(F)F)cc2)cc1` are 97%, 96% and 0%.
On to `O=C(O)C(F)(F)F.O=C1COC2(CN1C1CCN(Cc3ccc(O)cc3Cl)C1)c1ccccc1-c1ccccc12` (configuration not stated), for which the values for the Inhibition in test [1], in test [2] and in test [3] were 82%, 70% and 10%, respectively.

The term Inhibition denotes the share of the control response that was lost under treatment. A high value points to a strong effect.
